Data reported in PubChem BioAssay (Tox21).
A number with no mark means an inactive call. Records with an inconclusive call do not appear. Entries that show only a call come without a potency. Active and inactive are the calls of the source. Unless noted, the call rests on the fitted dose curve.

Tests used:
[1] = Nuclear factor erythroid 2-related factor 2/antioxidant responsive element (Nrf2/ARE) small molecule agonists: qHTS cell viability counter screen in human keratinocytes (AID 1919968; active means well fitted curve in the direction sought with a large enough effect in the repeat runs; an effect the other way counts as inactive or inconclusive; further: nearly all actives have a fitted effect of over 55% in size; further: potency means the concentration at half of the fitted maximal effect)
Method in brief: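 Measured as CellTiter-Fluor fluorescence, this readout tracks cytotoxicity in the same wells as the ARE-luciferase screen. HaCaT reporter cells (1,500/well) received compounds after a 5 h pre-incubation and were exposed for 23 h.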

[2] = Nuclear factor erythroid 2-related factor 2/antioxidant responsive element (Nrf2/ARE) small molecule agonists: luciferase reporter gene qHTS assay in human keratinocytes (AID 1919969); further: nearly all actives have a fitted effect of over 35% in size
[3] = biological target: Gonadotropin-releasing hormone receptor (Homo sapiens) (UniProt P30968); assay: Human gonadotropin-releasing hormone receptor (GnRHR) small molecule agonists, calcium flux assay in GnRHR-HEK293 cells (AID 1920063); further: nearly all actives have a fitted effect of over 35% in size
Gonadotropin-releasing hormone receptor (Homo sapiens), sequence (P30968 whole entry, looked up): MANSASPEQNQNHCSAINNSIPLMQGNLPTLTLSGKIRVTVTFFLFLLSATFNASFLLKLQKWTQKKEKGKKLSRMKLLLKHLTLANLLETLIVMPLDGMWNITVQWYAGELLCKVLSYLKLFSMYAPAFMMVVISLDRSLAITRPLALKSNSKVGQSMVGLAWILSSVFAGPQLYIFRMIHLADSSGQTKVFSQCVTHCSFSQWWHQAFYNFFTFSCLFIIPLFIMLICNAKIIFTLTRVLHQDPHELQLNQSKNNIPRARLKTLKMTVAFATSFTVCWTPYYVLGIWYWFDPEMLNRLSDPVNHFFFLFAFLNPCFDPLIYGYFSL
Method in brief: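 Fluorescence kinetics (480 nm excitation, 540 nm emission; 3 min, 1 s steps) report calcium mobilisation in human GnRHR-HEK293 cells in agonist mode. Dye incubation: 1 h, 37 C.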

[4] = biological target: KiSS-1 receptor (Homo sapiens) (UniProt Q969F8); assay: Human kisspeptin (KISS1R) small molecule agonists, calcium flux assay in KISS1R-HEK293 cells (AID 1920064; active means well fitted curve in the direction sought with a large enough effect in the repeat runs; an effect the other way counts as inactive or inconclusive)
KiSS-1 receptor (Homo sapiens), sequence (Q969F8 whole entry, looked up): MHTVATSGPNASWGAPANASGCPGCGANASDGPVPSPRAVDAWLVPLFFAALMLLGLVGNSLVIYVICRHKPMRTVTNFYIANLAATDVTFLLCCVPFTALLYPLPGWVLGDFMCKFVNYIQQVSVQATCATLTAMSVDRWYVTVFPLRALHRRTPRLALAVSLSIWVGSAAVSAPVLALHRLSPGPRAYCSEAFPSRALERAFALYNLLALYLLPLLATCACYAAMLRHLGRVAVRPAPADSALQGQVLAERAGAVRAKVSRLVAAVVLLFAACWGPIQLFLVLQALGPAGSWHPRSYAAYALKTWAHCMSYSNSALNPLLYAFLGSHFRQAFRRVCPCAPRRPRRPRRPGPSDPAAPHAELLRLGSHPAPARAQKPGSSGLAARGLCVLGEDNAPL
Method in brief: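 Measures KISS1R agonism through calcium-sensitive dye fluorescence in stably transfected HEK293 cells, read for 3 min after pin-tool compound delivery; 15-point titrations in triplicate.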

[5] = G protein-coupled receptor (GPCR) small molecule agonists, calcium flux assay: HEK293 wild type cell line counter screen (AID 1920065)
Method in brief: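 Readout: fluorescence at 480 nm excitation/540 nm emission, sampled at 1 s intervals for 3 min. Cells had been cultured 18 h, then dye-loaded 1 h at 37 C before compound or ATP addition.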

[6] = p53 small molecule agonists, cell-based qHTS assay with human liver microsomes (AID 1963577);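 further: p53 response element beta-lactamase reporter cells with liver microsomes plus NADPH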
Method in brief: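 HLM-supplemented p53RE-bla reporter assay: 16 h compound exposure at 37 C, microsomes and NADPH each 0.5 mg/mL final, read by fluorescence intensity.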

[7] = p53 small molecule agonists, cell-based qHTS assay with rat liver microsomes (AID 1963578)
Method in brief: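 Quantitative HTS of the Tox21 10K library: p53RE-bla cells, rat liver microsomes plus NADPH at 0.5 mg/mL final each, 16 h at 37 C, beta-lactamase fluorescence detection.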

[8] = p53 small molecule agonists, cell-based qHTS assay with human liver microsomes: qHTS cell viability counter screen (AID 1963579); further: nearly all actives have a fitted effect of over 45% in size
Method in brief: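 Viability of p53RE-bla cells is measured as CellTiter-Glo luminescence following a 16 h, 37 C incubation with compound, liver microsomes from human donors and NADPH.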

[9] = p53 small molecule agonists, cell-based qHTS assay with rat liver microsomes: qHTS cell viability counter screen (AID 1963580); further: nearly all actives have a fitted effect of over 45% in size
Method in brief: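 Viability is assessed in parallel with the p53 reporter read: HCT-116 p53RE-bla cells receive compounds plus rat microsomes and NADPH (0.5 mg/mL final apiece), incubate 16 h at 37 C, and then CellTiter-Glo luminescence is recorded.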

[10] = p53 small molecule agonists, cell-based qHTS assay: qHTS cell viability counter screen (AID 1963581); further: nearly all actives have a fitted effect of over 45% in size; further: potency means the concentration at half of the fitted maximal effect
Method in brief: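 In the same plates used for the p53 bla reporter, HCT-116 cells given compounds for 16 h at 37 C received CellTiter-Glo; luminescence was recorded 30 min later at room temperature.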

[11] = biological target: 5-hydroxytryptamine receptor 2A (Homo sapiens) (UniProt P28223); assay: 5-hydroxytryptamine receptor 2A (HTR2A) small molecule antagonists, cell-based qHTS assay (AID 1963586); further: nearly all actives have a fitted effect of over 45% in size
5-hydroxytryptamine receptor 2A (Homo sapiens), sequence (P28223 whole entry, looked up): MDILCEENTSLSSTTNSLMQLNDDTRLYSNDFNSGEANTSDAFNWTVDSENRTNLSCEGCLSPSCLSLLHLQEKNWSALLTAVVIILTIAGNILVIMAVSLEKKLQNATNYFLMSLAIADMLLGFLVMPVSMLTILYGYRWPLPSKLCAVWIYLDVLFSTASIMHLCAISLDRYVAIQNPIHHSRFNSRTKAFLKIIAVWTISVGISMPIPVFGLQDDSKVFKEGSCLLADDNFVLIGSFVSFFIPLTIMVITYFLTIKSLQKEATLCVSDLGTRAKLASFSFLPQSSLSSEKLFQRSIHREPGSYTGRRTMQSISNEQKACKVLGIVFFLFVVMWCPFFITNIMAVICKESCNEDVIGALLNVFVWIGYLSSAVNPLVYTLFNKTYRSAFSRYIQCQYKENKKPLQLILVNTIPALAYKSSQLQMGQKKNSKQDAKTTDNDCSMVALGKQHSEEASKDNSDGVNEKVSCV
Method in brief: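 Antagonist-mode intracellular calcium assay: DOI (4 nM) added after 5 min compound pre-incubation at room temperature to dye-loaded HTR2A-CHO cells. Fluorescence followed for 3 min, sampled every second.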

[12] = biological target: 5-hydroxytryptamine receptor 2A (Homo sapiens) (UniProt P28223); assay: 5-hydroxytryptamine receptor 2A (HTR2A) small molecule agonists, cell-based qHTS assay (AID 1963587); further: nearly all actives have a fitted effect of over 30% in size
Method in brief: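 CHO cells stably expressing human HTR2A, plated 18 h, loaded with calcium dye 1 h at 37 C. Agonist mode: compounds added and intracellular calcium fluorescence recorded kinetically for 2 min at 1 sec intervals.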

[13] = biological target: Muscarinic acetylcholine receptor M1 (Homo sapiens) (UniProt P11229); assay: Cholinergic receptor muscarinic 1 (CHRM1) small molecule antagonists, cell-based qHTS assay (AID 1963588); further: nearly all actives have a fitted effect of over 40% in size
Muscarinic acetylcholine receptor M1 (Homo sapiens), sequence (P11229 whole entry, looked up): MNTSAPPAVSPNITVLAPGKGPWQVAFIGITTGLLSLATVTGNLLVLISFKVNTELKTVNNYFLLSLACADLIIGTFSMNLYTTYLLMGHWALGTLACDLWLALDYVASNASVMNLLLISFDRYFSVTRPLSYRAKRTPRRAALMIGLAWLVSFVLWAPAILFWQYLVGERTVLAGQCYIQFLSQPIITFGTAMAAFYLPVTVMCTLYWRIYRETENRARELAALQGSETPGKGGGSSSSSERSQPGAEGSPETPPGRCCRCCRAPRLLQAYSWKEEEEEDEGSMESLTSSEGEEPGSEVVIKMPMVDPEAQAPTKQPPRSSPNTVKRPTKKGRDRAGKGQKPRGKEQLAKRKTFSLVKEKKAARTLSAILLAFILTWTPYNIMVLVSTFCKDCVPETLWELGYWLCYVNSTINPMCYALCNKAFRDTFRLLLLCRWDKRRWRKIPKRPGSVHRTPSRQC
Method in brief: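 CHRM1-CHO calcium-flux assay, antagonist mode. Cells were seeded 18 h, dye-loaded 1 h at 37 C and given compound for 5 min at RT, then acetylcholine was added at 50nM. FDSS fluorescence was read 3 min; 15 concentrations, three runs.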

[14] = biological target: Muscarinic acetylcholine receptor M1 (Homo sapiens) (UniProt P11229); assay: Cholinergic receptor muscarinic 1 (CHRM1) small molecule agonists, cell-based qHTS assay (AID 1963589); further: nearly all actives have a fitted effect of over 35% in size
Method in brief: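 Each compound was tested at 15 concentrations across three independent runs on dye-loaded CHO cells stably expressing human CHRM1, reading intracellular calcium fluorescence kinetically at 1 sec intervals.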

[15] = cAMP Responsive Elements (CRE) small molecule agonists, cell-based qHTS assay (AID 1963590)
Method in brief: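 Cell line: CRE-bla HEK 293T; medium DMEM/10% dialyzed FBS/0.1 mM NEAA/1 mM pyruvate/25 mM HEPES; 3 h compound exposure; beta-lactamase FRET readout after 2 h substrate loading at RT.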

[16] = cAMP Responsive Elements (CRE) small molecule antagonists, cell-based qHTS assay (AID 1963591; active means well fitted inhibition curve with a large enough effect in the signal ratio in the repeat runs, not every such curve was filed as active; the % refers to the signal ratio)
Method in brief: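 Inhibition of NKH477-driven (0.25 uM final) CRE-beta-lactamase signal in HEK293T cells, 3 h compound exposure at 37 °C, detected by FRET substrate fluorescence.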

[17] = biological target: Beta-2 adrenergic receptor (Homo sapiens) (UniProt P07550); assay: Adrenergic beta2 receptor (ADRB2) small molecule antagonists, cell-based qHTS assay (AID 1963592); further: series mostly up to about 92 µM; nearly all actives have a fitted effect of over 50% in size
Beta-2 adrenergic receptor (Homo sapiens), sequence (P07550 whole entry, looked up): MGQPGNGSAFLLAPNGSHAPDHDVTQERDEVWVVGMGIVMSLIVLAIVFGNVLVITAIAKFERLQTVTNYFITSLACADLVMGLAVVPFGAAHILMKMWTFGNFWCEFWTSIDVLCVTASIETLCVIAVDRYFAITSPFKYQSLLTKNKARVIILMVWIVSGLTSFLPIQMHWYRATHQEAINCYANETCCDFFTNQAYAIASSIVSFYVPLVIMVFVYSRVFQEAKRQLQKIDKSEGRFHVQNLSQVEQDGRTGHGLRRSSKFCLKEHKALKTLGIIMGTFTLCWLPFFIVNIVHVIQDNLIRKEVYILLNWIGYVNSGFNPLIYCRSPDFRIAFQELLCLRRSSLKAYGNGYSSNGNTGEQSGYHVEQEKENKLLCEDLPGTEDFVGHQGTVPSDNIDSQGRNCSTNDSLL
Method in brief: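 Cells (CHO, stable ADRB2 overexpression) incubated 18-20hr at 37C; compounds added from DMSO; agonist mix (1nM isoproterenol, 100uM IBMX, 25uM Ro-20-1724) added; 0.5hr RT; d2-cAMP and anti-cAMP-cryptate added; 1hr RT; 665/615 nm read.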

[18] = biological target: D(2) dopamine receptor (Homo sapiens) (UniProt P14416); assay: Dopamine D2 receptor (DRD2) small molecule agonists, cell-based qHTS assay (AID 1963594); further: nearly all actives have a fitted effect of over 35% in size
D(2) dopamine receptor (Homo sapiens), sequence (P14416 whole entry, looked up): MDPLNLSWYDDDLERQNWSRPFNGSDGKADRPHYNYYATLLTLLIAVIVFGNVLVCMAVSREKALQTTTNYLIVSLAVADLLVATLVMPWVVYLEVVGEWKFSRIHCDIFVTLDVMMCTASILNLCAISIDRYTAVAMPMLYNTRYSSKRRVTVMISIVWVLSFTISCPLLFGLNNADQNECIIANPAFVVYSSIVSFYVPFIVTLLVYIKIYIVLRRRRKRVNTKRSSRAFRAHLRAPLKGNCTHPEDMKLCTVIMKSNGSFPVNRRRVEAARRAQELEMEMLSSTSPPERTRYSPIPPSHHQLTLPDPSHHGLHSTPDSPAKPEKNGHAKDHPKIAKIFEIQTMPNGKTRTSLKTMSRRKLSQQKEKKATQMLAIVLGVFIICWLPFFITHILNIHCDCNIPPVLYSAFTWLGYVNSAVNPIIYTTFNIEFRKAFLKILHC
Method in brief: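 HEK293 cells stably expressing human DRD2, pre-treated with PDE inhibitor Ro20-1724 (0.1 mM final) and compound 10 min at room temperature, then stimulated with NKH477 (200nM […]) for 30 min. cAMP read by HTRF (665/620 nm).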

[19] = biological target: D(2) dopamine receptor (Homo sapiens) (UniProt P14416); assay: Dopamine D2 receptor (DRD2) small molecule antagonists, cell-based qHTS assay (AID 1963595; active means well fitted inhibition curve with a large enough effect in the signal ratio in the repeat runs, with a control signal flat; the % refers to the signal ratio)
Method in brief: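 Cells were plated and grown for 24 h at 37 °C. Ro20-1724 (0.1 mM final) went in first, then compound for 10 min. NKH477 (200 nM) with quinpirole (12 nM) followed for 30 min at RT, then HTRF detection reagents for 1 h.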

Row | Structure (SMILES) | Potency [1] | Potency [2] | Potency [3] | outcome [4] | outcome [5] | Potency [6] | Potency [7] | Potency [8] | Potency [9] | Potency [10] | Potency [11] | Potency [12] | Potency [13] | Potency [14] | Potency [15] | Potency [16] | Potency [17] | Potency [18] | Potency [19]
1 | Nc1ccc(S(=O)(=O)O)c(N)c1 | inactive | inactive | inactive | inactive | inactive | inactive | inactive | inactive | inactive | inactive | inactive | inactive | inactive | inactive | inactive | inactive | inactive | – | –
2 | C=CC/C=C/C | inactive | inactive | inactive | inactive | inactive | inactive | inactive | inactive | inactive | inactive | inactive | inactive | inactive | inactive | inactive | inactive | inactive | inactive | inactive
3 | CCCCCCCCCCCCCCCC/C=C/C1CC(=O)OC1=O (stereo not given) | inactive | inactive | inactive | inactive | inactive | inactive | inactive | inactive | inactive | inactive | inactive | inactive | inactive | inactive | inactive | inactive | – | inactive | inactive
4 | Cc1c(C2(c3cc(Br)c(O)c(Br)c3C)OS(=O)(=O)c3ccccc32)cc(Br)c(O)c1Br | 21 µM (active) | inactive | inactive | inactive | inactive | inactive | inactive | inactive | inactive | 22.3 µM (active) | inactive | inactive | inactive | inactive | inactive | inactive | – | – | –
